# In the supplement of paper PMC6555819:
# Test system: VDR:RXRa (NR concentration 270 nM, RXRa partner concentration 90 nM)
# Test: PBM binding z-score (relative to random genomic background probes); higher = stronger binding; sequences stand for … in GC…GCGATTGACAGCGTAGAATGAAGG
# Method: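 Protein-binding microarray (Agilent 4x180K custom design, double-stranded 60-nt probes: 5' GC cap, 34-nt variable region, 24-nt constant primer region; full probe sequence given). Purified or IVT nuclear receptor:RXRα heterodimers (3:1 NR:RXRα, mostly 270:90 nM) or homodimers were incubated for 1 h in PBS with 2% milk and no ligand, then detected with Alexa488 antibodies. Fluorescence from o1-orientation probes (~5 replicates averaged) was converted to z-scores against 500 random hg19 background probes. Variable regions are seed direct-repeat (DR0–DR5) sites, all their single-nucleotide variants and half-site ablations.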
row,Sequence,PBM binding z-score
1,CCTCGGAGGACAACAGGAGGTCAGATCTGCCAGA,1.72
2,ACTAGCAGGCCAAGTGTGGGTCACTCAAACAAAG,0.53
3,TCTTGTAGATCAAAGGTTAGGAAAGCCGAAGCCT,0.697
4,CAAACTAGGTCAAGAGGTCAAGGTCCGCTTCCCG,5.53
5,ACTTACGGGTCACCGAGGTTATAGCACGCGTATA,7.82
6,ACTTACGGGTCAACGAGGCTATAGCACGCGTATA,6.74
7,CCGACTGGGGCTTAAGGTTACCATAAGCCAGCCC,-0.156
8,CCTTACGGATCACGAGGTTATAGCACGACGAGCG,1.05
9,TCGAGTAGGTTAGTAGGGGCATTCAGCCAACATA,3.1
10,CAAACTAGGTCAAGGGTCAAAGTCGAGCCAACCA,5.5
11,TGAACGAGGTTATAAGATCAGGGAACGTTGCAAA,0.923
12,ACAGACAGGTGAGTGAAGGTATCTCAGCTGGACG,-0.617
13,ATATGTGGGTTACATCCGGGTCATTCAGGCTATG,4.41
14,CAGCCTAGGTCAGGGGCAGTATAGGAGGAACGTT,0.806
15,CCTAGTTGGGCAAGGTCACACACGCTATAGGTAC,3.84
16,GATACAGGGTCAGCTAGAGGCCAAAGTATGGAAA,4.26
17,TCAAGTAGGTTAGTCGGGGCATTCAGCCAACATA,2.43
18,ACTAGCAGGCCAAGTTTGCGTCACTCAAACAAAG,-0.321
19,AGCTCTAGGTAAAGATAGTTCAGTGAATGCAAAT,0.921
20,CGAATTAGGTCATTGACAGGACAGTGAATAGTAA,2.3

row,Sequence,PBM binding z-score
1,TCATATAGGGAAAGGTGAAAGTCGAACGATATGA,0.965
2,CCTACTGGGCCACGAGAGGTCATTGATTCAGTGA,4.45
3,CCTCACGGGTCACGAGGTTATAGCACGACGAGCG,4.79
4,AGTCAAAGTTCACTAGGTAGCGTAAGATTCAGCT,3.56
5,CCTACTGGGCCAAGGGCATTGATCAGTCAAAGCA,-0.469
6,TCTAGTTGGCCAAAGGTCACACACTCGAAATGCG,4.93
7,ATATGTAGGTGATCGGGTCATTCAGTTTGCGCAT,4.74
8,CCGACTTGGGCATAAGGTTACCATAAGCCAGCCC,-0.311
9,TCATATAGGTAATACAGGCGAAAGTCGGCATCTA,0.97
10,ACTAGTTGGTCAGCTGAGGTGACACACAATTCGG,0.731
11,AGAACGAGGGCAATGAATTGATAGCACGGGTGGC,0.305
12,CCTGCTAGGTCATGGTAAGCTAATCTACAGTATG,1.49
13,GCTAGTTGGTCAGTAAAACGTCACACACCGGTCG,-0.225
14,CGTCAAAGTTCGACTAAGGTAACGTAAAGCACGC,1.83
15,CGTACTGGGCCAAAAAGGTCATTGATGCCGATAA,5.04
16,TCAGACAGGTGAAGGTCACTCAGGTACGCAGTCG,4.18
17,TCTAGTTGGTCACGGAGGTCACACTCGACGGGTA,5.86
18,TCTTGTAGATCAAGCATGTTAAGAAAGCCTGAGT,0.348
19,CCTCGGAGGACAGAAGGTCAGACCTGTCCGCTTT,1.05
20,TATACAGGGTCAAAGGCCAGGGTACGAATGTCGA,4.93
